Assay outcomes deposited in PubChem by National Center for Advancing Translational Sciences (NCATS).
AMA1-RON2 inh = inhibitors of Plasmodium falciparum AMA1-RON2 interaction; hit rate 0.2% among 360,000; Potency, µM (top dose mostly 58.2 µM), hits mostly inhibitors; AlphaScreen AMA1-biotinylated RON2 peptide binding; also: nearly all actives have a fitted effect of over 45% in size
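AMA1 (3D7) with his tag at 25 nM final met compounds first, then biotinylated RON2 peptide at 25 nM; detection used donor plus acceptor beads, 10 µg/mL apiece, read by AlphaScreen after 30 min at room temperature.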
Shiga inhibitor = inhibitors of Shiga toxin in Vero cells | Vero cells, Shiga toxin protein synthesis inhibition reporter | inhibition, % at 38.7 µM | hit rate 9.2% among 290,000 | AID 2315; in the data active = inhibition mostly above about 28%, no sharp cut-off; inactive = mostly below about 43%
HCV inhibitor = inhibitors of hepatitis C virus infection | Huh7.5.1 HCVcc-Cre infection, luciferase reporter, 44 h | Potency, µM (top dose mostly 41.8 µM), usual class: inhibitors | hit rate 3.4% among 340,000 | AID 651820
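HCVcc-Cre virus at an moi near 0.5 was added right after compound to cells cultured 4 h from seeding (1,000 cells/well). Luciferase activity was determined 44 h later, 15 min after substrate addition at RT.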
Cycloheximide cs = counter-screen for Shiga toxin inhibitors: cycloheximide protein synthesis inhibition. cell reporter, cycloheximide protein synthesis inhibition counterscreen. max response, %. hit rate 12% among 300,000. AID 2314; in the data active = max response mostly above about 13%, no sharp cut-off; inactive = mostly below about 14%; also: read at 38.3 µM for the half of the compounds with a filed dose
Pf growth 96h = P. falciparum growth inhibition at 96 hour, primary screen for plastid delayed-death inhibitors; Potency, µM (doses to about 28.7 µM), usual class: inhibitors; hit rate 6.9% among 320,000; P. falciparum luciferase reporter growth, 96 h; AID 504834
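Two-generation exposure (96 h) targets delayed-death phenotype. Reporter parasites carrying integrated firefly luciferase, in red cells at 2% hematocrit and 0.05% parasitemia final, kept at 37 C, 5% CO2; luminescence loss indicates inhibition.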
Pf growth 48h = inhibits P. falciparum growth in the first generation, 48 h; hit rate 5.9% among 310,000; Potency, µM (highest dose often 28.7 µM), hits mostly inhibitors; P. falciparum luciferase growth in erythrocytes, 48 h; AID 504832
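Cell-based growth assay: transgenic P. falciparum expressing firefly luciferase, cultured in red cells within RPMI 1640 containing 0.5% w/v Albumax, 24 mM bicarbonate and gentamycin. A drop in luciferase activity indicates inhibition.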
Hits are given with their value; 0 = inactive; ? = inconclusive; - = no result given; + = active, no number; [ ] = dose if it differs, or a comment. Sampled rows, rich in hits. Any-hit rate of the full collection: about 21%. Unless noted, calls follow the shape of the dose curve; as a rule, active = well fitted curve in the direction sought with a large enough effect; inconclusive = small, poorly fitted or top-dose-only effect, or another doubt; inactive = no such curve, though single readings can be large; an effect the other way counts as inactive or inconclusive.

SMILES	AMA1-RON2 inh	Shiga inhibitor	HCV inhibitor	Cycloheximide cs	Pf growth 96h	Pf growth 48h
CCNC(=O)c1ccc(-n2nc(C)cc2-c2ccccc2)cc1	0	0	0	0	1.47µM	?
CC(C)CC1Nc2ncnc(N3CCN(c4ccccn4)CC3)c2N(Cc2ccc(Cl)cc2)C1=O (configuration not stated)	0	-	?	-	-	-
COc1ccc2c(c1)C(c1ccc3c(c1)OCO3)CC(=O)O2 (configuration not stated)	-	0	-	0	-	-
CCOC(=O)CSc1nc2ccccc2c(=O)n1CC1CCCO1 (configuration not stated)	0	0	8.9µM	0	?	0
Oc1ccc2[nH]cc(CCCCN3CC=C(c4ccccc4)CC3)c2c1	-	-	-	-	4.26µM	4.26µM
COc1ccc(NS(=O)(=O)c2ccc3c(c2)CCN3C(=O)CCC(=O)O)cc1OC	0	64	0	33	0	0[0.00184 µM]
O=C(NCCC1=CCCCC1)C1CCCN(S(=O)(=O)c2cnc[nH]2)C1 (configuration not stated)	0	0	0	0	12µM	-
Nc1ccccc1S(=O)(=O)C(F)F	0	0	0	0	0	0
C=C1C(=O)OC2C1CCC(C)C1C=CC(=O)C12C (configuration not stated)	0	-	?	-	-	-
COc1ccccc1Nc1nc(-c2sc(NC(=O)c3cccc(Cl)c3)nc2C)cs1	-	0	-	14	9.3µM	?
CCOC(=O)c1c(C)[nH]c(C(=O)CN2C(=O)NC3(CCCC3)C2=O)c1C	0	52	0	29	0	0
CCN(CC)C(=O)c1ccc(-c2cccs2)s1	0	93	0	56	0	?
COC(=O)[C@H]1[C@H]2C[C@@H]3c4[nH]c5ccccc5c4CCN3C[C@H]2C[C@@H](OC(=O)c2cc(OC)c(OC)c(OC)c2)[C@@H]1OC	-	-	-	-	0	0.38µM
COc1ccc(CNc2ccc(-c3ccccc3OC)nn2)cc1	0	0	?	22	?	0
CCc1nc2c(OCC(=O)c3ccc(F)cc3)cccn2c1N(C)C(=O)c1cccs1	0	-	-	-	-	-
CCOC(=O)c1c(CN2CCNCC2)nc2ccc(Cl)cc2c1-c1ccccc1	0	-	?	-	-	-
Cc1ccc(/C=C/C(=O)Nc2cc(C)on2)cc1	?	62	0	58	?	?
O=C1C(Cc2ccccc2)Nc2ncnc(N3CCc4ccccc4C3)c2N1Cc1ccccc1 (configuration not stated)	0	-	0	-	-	-
O=c1c(-c2cc3ccccc3o2)[n+]([O-])c2ccccc2n1OCc1ccccn1	0	101	?	48	0	0
c1ccc(CSc2ncnc3c2oc2ccccc23)cc1	0	-	0	-	-	-
COc1ccc(-c2c[n+](CC(=O)c3cccs3)c3n2CCC3)cc1	0	0	?	0	?	2.33µM
O=C(c1ccc([N+](=O)[O-])s1)N1CCN(c2ccc(C(F)(F)F)cn2)CC1	0	0	?	0	3.29µM	?
CC(C)c1ccc(NC(=O)C[n+]2ccn(C3=C([O-])c4ccccc4C3=O)c2)cc1	0	0	0	0	0	0
CCOC(=O)c1ccccc1NC(=O)C1CC(=O)N(C2CCCC2)C1 (configuration not stated)	0	-	0	-	-	-
COc1cc(NC(=S)NCCC(c2ccccc2)c2ccccc2)cc(OC)c1	0	0	22µM	0	?	13µM
SMILES	AMA1-RON2 inh	Shiga inhibitor	HCV inhibitor	Cycloheximide cs	Pf growth 96h	Pf growth 48h
COCCNC(=O)C1(C)CCCN(C(=O)c2ccc(C(=O)OC)cc2)C1 (configuration not stated)	0	-	-	-	-	-
CC(C)(C)N1C(=O)c2ccc(C(=O)Nc3cc(C(=O)O)cc(C(=O)O)c3)cc2C1=O	0	-	0	0	0	0
COC(=O)[C@]12CCCCC=C1N(CCC1=CCCCC1)C(=O)[C@H](CC(=O)N1CCCCC1)C2	0	-	-	-	-	-
CC(C)(C)c1ccc(/C=C/C(=O)NC2=NCCS2)cc1	0	+	?	54	0	0
COC(=O)[C@@H]1[C@@H]2C[C@H]3c4[nH]c5ccccc5c4CCN3C[C@@H]2CC[C@@H]1O	-	-	-	-	0	0
COc1ccccc1OCCNC1CCCC1	0	0	0	0	0	-
CCC(C)NC(=O)c1cnn2c(C)c3c(nc12)CCCC3 (configuration not stated)	0	0	0	0	0	0
Cc1c2c(nc3c(C(=O)NC4CC4)cnn13)CCCC2	0	113	?	35	0	0
COc1ccccc1NC(=O)N1CCN(CCc2ccccc2)CC1	0	0	0	0	0	4.15µM
NC(=O)CCC(NC(=O)OCc1ccccc1)C(=O)OCC(=O)c1ccccc1 (configuration not stated)	0	-	-	-	-	-
c1ccc(Sc2ncnc3c2oc2ccccc23)nc1	0	115.3	?	63.6	?	0
CCC(COC(=O)NC)NC(=O)Oc1ccccc1 (configuration not stated)	0	0	0	0	4.65µM	0
COC(=O)C1=CN(CC2CCCO2)C=C(C(=O)OC)C1c1ccsc1 (configuration not stated)	0	0	0	0	-	?
Cc1c(C)n(CCc2ccccc2)c2ncnc(NCCCO)c12	0	101.7	0	48.0	0	0
COc1cccc2cc(C(=O)NCCc3ccccc3)c(=O)oc12	0	0	0	17	0	0
C[C@H](NC(=O)[C@@H]1CCCN1C(=O)[C@@H]1CCCN1C(=O)c1cccc(Cl)c1)c1ccccc1	0	-	-	-	-	-
CC1Cc2nc(SCC(=O)NCC3CCCO3)n(-c3ccc(F)cc3)c(=O)c2S1 (configuration not stated)	0	0	0	0	3.7µM	8.28µM
COc1cccc(-c2nnc3n2N=C(c2c(OC)cccc2OC)CS3)c1	-	0	-	0	-	-
Cc1cccc(C)c1NC(=O)C(c1ccc(C#N)cc1)n1c(=O)c(-c2ccco2)nc2ccccc21 (configuration not stated)	0	-	-	-	-	-
CC(C)(C)CN1C(=O)C(=O)NC[C@@H]1CC1CCCCC1	0	-	-	-	-	-
O=C(O)C1Cc2ccccc2N2CCCC12 (configuration not stated)	0	0	0	0	1.85µM	?
Cc1cccc(NC(=O)CNC(=O)[C@H]2O[C@@H](n3ccc(=O)[nH]c3=O)[C@H](O)[C@@H]2O)c1C	0	-	-	-	-	-
CN(C)CCCNc1ncnc2c1cnn2-c1ccccc1	0	72	0	49	0	-
CCOc1ccccc1NC(=O)CSc1ncnc2c1oc1ccccc12	0	0	-	22.8	0	0
COc1cccc2cc(-c3cc(=O)oc4ccc(OC(=O)N(C)C)cc34)oc12	0	0	11µM	0	0	0
COc1cccc(-c2nnc3n2N=C(c2ccccc2OC)CS3)c1	-	0	-	0	-	-
